# Measured values from PubChem BioAssay AID1159580 (chemical genetic matrix, 2015).
# About 2,000 (36%) of roughly 5,500 compounds were called active. Roughly 18% stayed inconclusive and do not appear here. The list shows a part of the results. Values without a mark were called inactive. Rule as the data show it: active = normalized growth mostly below about 0.91 (no sharp cut-off); inconclusive = no clear call, values can overlap the other calls; inactive = mostly above about 0.92.
# Assay: chemical genetic growth profiling, strain panel (AID 1159580);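 also: tested at 20 µM; growth read once vehicle control cultures reached saturation at 30 °C; 1 = growth at the plate median or of vehicle wells; lower values mean less growth of the strain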
# Conditions: growth OD
compound,measurement,setting,value
COc1ccc2c(c1)OCC(Cc1ccc(OC)c(O)c1)C2=O (stereo not drawn),normalized growth,"S. cerevisiae deletion strains, locus YJR043C, strain POL32, hits give low values",0.998
same,normalized growth,"S. cerevisiae deletion strains, locus YJR066W, strain TOR1, hits give low values",0.904
same,normalized growth,"S. cerevisiae deletion strains, locus YKL009W, strain mrt4, hits give low values",0.94
same,normalized growth,"S. cerevisiae deletion strains, locus YKL068W, hits give low values",0.97
same,normalized growth,"S. cerevisiae deletion strains, locus YKL085W, strain MDH1 (second series), hits give low values",0.969
same,normalized growth,"S. cerevisiae deletion strains, locus YKL085W, strain MDH1, hits give low values",0.969
same,normalized growth,"S. cerevisiae deletion strains, locus YKL160W, strain elf1, hits give low values",0.925
same,normalized growth,"S. cerevisiae deletion strains, locus YKL190W, strain CNB1, hits give low values",0.984
same,normalized growth,"S. cerevisiae deletion strains, locus YKR001C, strain vps1, hits give low values",0.964
same,normalized growth,"S. cerevisiae deletion strains, locus YKR026C, strain gcn3, hits give low values",0.966
same,normalized growth,"S. cerevisiae deletion strains, locus YKR091W, strain srl3, hits give low values",0.962
same,normalized growth,"S. cerevisiae deletion strains, locus YLL001W, strain dnm1, hits give low values",0.931
same,normalized growth,"S. cerevisiae deletion strains, locus YLL026W, hits give low values",0.957
same,normalized growth,"S. cerevisiae deletion strains, locus YLL041C, strain sdh2, hits give low values",0.955
same,normalized growth,"S. cerevisiae deletion strains, locus YLR027C, strain aat2, hits give low values",0.933
same,normalized growth,"S. cerevisiae deletion strains, locus YLR039C, strain RIC1, hits give low values",1.02
same,normalized growth,"S. cerevisiae deletion strains, locus YLR058C, strain SHM2, hits give low values",0.958
same,normalized growth,"S. cerevisiae deletion strains, locus YLR102C, strain apc9, hits give low values",0.955
same,normalized growth,"S. cerevisiae deletion strains, locus YLR113W, strain HOG1, hits give low values",0.917
same,normalized growth,"S. cerevisiae deletion strains, locus YLR221C, strain rsa3, hits give low values",0.923
same,normalized growth,"S. cerevisiae deletion strains, locus YLR258W, strain gsy2, hits give low values",0.91 (active)
same,normalized growth,"S. cerevisiae deletion strains, locus YLR262C, strain YPT6 (second series), hits give low values",0.985
same,normalized growth,"S. cerevisiae deletion strains, locus YLR262C, strain YPT6, hits give low values",0.986
same,normalized growth,"S. cerevisiae deletion strains, locus YLR268W, strain sec22, hits give low values",0.976
same,normalized growth,"S. cerevisiae deletion strains, locus YLR320W, strain mms22, hits give low values",0.835 (active)
same,normalized growth,"S. cerevisiae deletion strains, locus YLR330W, strain CHS5, hits give low values",0.952
same,normalized growth,"S. cerevisiae deletion strains, locus YLR342W, strain FKS1 (second series), hits give low values",0.955
same,normalized growth,"S. cerevisiae deletion strains, locus YLR342W, strain FKS1, hits give low values",0.922
same,normalized growth,"S. cerevisiae deletion strains, locus YLR357W, strain rsc2, hits give low values",0.998
same,normalized growth,"S. cerevisiae deletion strains, locus YLR370C, strain arc18, hits give low values",0.97
same,normalized growth,"S. cerevisiae deletion strains, locus YLR371W, strain rom2, hits give low values",0.975
same,normalized growth,"S. cerevisiae deletion strains, locus YLR384C, strain iki3, hits give low values",0.948
same,normalized growth,"S. cerevisiae deletion strains, locus YLR418C, strain cdc73, hits give low values",0.81 (active)
same,normalized growth,"S. cerevisiae deletion strains, locus YML016C, strain PPZ1, hits give low values",0.967
same,normalized growth,"S. cerevisiae deletion strains, locus YML032C, strain rad52, hits give low values",0.949
same,normalized growth,"S. cerevisiae deletion strains, locus YML120C, strain ndi1, hits give low values",0.938
same,normalized growth,"S. cerevisiae deletion strains, locus YML124C, strain tub3, hits give low values",0.954
same,normalized growth,"S. cerevisiae deletion strains, locus YMR058W, strain fet3, hits give low values",0.948
same,normalized growth,"S. cerevisiae deletion strains, locus YMR078C, strain ctf18, hits give low values",0.95
same,normalized growth,"S. cerevisiae deletion strains, locus YMR125W, strain sto1, hits give low values",1.01
same,normalized growth,"S. cerevisiae deletion strains, locus YMR129W, hits give low values",0.948
same,normalized growth,"S. cerevisiae deletion strains, locus YMR205C, strain PFK2, hits give low values",0.833 (active)
same,normalized growth,"S. cerevisiae deletion strains, locus YMR223W, strain ubp8, hits give low values",0.933
same,normalized growth,"S. cerevisiae deletion strains, locus YMR231W, strain pep5, hits give low values",0.967
same,normalized growth,"S. cerevisiae deletion strains, locus YMR307W, strain GAS1, hits give low values",0.97
same,normalized growth,"S. cerevisiae deletion strains, locus YNL067W, strain RPL9B, hits give low values",0.944
same,normalized growth,"S. cerevisiae deletion strains, locus YNL071W, strain lat1, hits give low values",0.681 (active)
same,normalized growth,"S. cerevisiae deletion strains, locus YNL183C, strain NPR1, hits give low values",0.933
same,normalized growth,"S. cerevisiae deletion strains, locus YNL209W, strain ssb2, hits give low values",0.978
same,normalized growth,"S. cerevisiae deletion strains, locus YNL233W, strain BNI4, hits give low values",0.905
same,normalized growth,"S. cerevisiae deletion strains, locus YNL248C, strain rpa49, hits give low values",0.919
same,normalized growth,"S. cerevisiae deletion strains, locus YNL250W, strain rad50, hits give low values",0.94
same,normalized growth,"S. cerevisiae deletion strains, locus YNL271C, strain bni1, hits give low values",0.952
same,normalized growth,"S. cerevisiae deletion strains, locus YNL298W, strain CLA4, hits give low values",0.959
same,normalized growth,"S. cerevisiae deletion strains, locus YNL307C, strain MCK1, hits give low values",0.824 (active)
same,normalized growth,"S. cerevisiae deletion strains, locus YNL322C, strain KRE1 (second series), hits give low values",0.949
same,normalized growth,"S. cerevisiae deletion strains, locus YNR049C, strain mso1, hits give low values",0.967
same,normalized growth,"S. cerevisiae deletion strains, locus YNR052C, strain pop2, hits give low values",0.937
same,normalized growth,"S. cerevisiae deletion strains, locus YOL012C, strain htz1",1.16
same,normalized growth,"S. cerevisiae deletion strains, locus YOL147C, strain pex11, hits give low values",0.964
same,normalized growth,"S. cerevisiae deletion strains, locus YOR001W, strain rrp6, hits give low values",0.898
same,normalized growth,"S. cerevisiae deletion strains, locus YOR061W, strain CKA2, hits give low values",0.963
same,normalized growth,"S. cerevisiae deletion strains, locus YOR069W, strain VPS5, hits give low values",0.96
same,normalized growth,"S. cerevisiae deletion strains, locus YOR070C, strain gyp1, hits give low values",0.968
same,normalized growth,"S. cerevisiae deletion strains, locus YOR080W, strain dia2, hits give low values",0.979
same,normalized growth,"S. cerevisiae deletion strains, locus YOR083W, strain WHI5, hits give low values",0.911
same,normalized growth,"S. cerevisiae deletion strains, locus YOR106W, strain vam3, hits give low values",0.886
same,normalized growth,"S. cerevisiae deletion strains, locus YOR136W, strain idh2, hits give low values",0.962
same,normalized growth,"S. cerevisiae deletion strains, locus YOR144C, strain elg1, hits give low values",0.95
same,normalized growth,"S. cerevisiae deletion strains, locus YOR184W, strain ser1, hits give low values",0.906
same,normalized growth,"S. cerevisiae deletion strains, locus YOR231W, strain MKK1, hits give low values",0.998
same,normalized growth,"S. cerevisiae deletion strains, locus YOR265W, strain rbl2, hits give low values",0.962
same,normalized growth,"S. cerevisiae deletion strains, locus YOR270C, strain vph1, hits give low values",0.823
same,normalized growth,"S. cerevisiae deletion strains, locus YOR290C, strain snf2, hits give low values",0.897
same,normalized growth,"S. cerevisiae deletion strains, locus YOR316C, strain cot1, hits give low values",0.959
same,normalized growth,"S. cerevisiae deletion strains, locus YPL051W, strain arl3, hits give low values",0.939
same,normalized growth,"S. cerevisiae deletion strains, locus YPL055C, strain LGE1, hits give low values",0.96
same,normalized growth,"S. cerevisiae deletion strains, locus YPL078C, strain atp4, hits give low values",0.914
same,normalized growth,"S. cerevisiae deletion strains, locus YPL106C, strain sse1, hits give low values",0.972
same,normalized growth,"S. cerevisiae deletion strains, locus YPL240C, strain hsp82, hits give low values",0.946
same,normalized growth,"S. cerevisiae deletion strains, locus YPL241C, strain CIN2, hits give low values",0.973
same,normalized growth,"S. cerevisiae deletion strains, locus YPL256C, strain CLN2, hits give low values",1.01
same,normalized growth,"S. cerevisiae deletion strains, locus YPR119W, strain clb2, hits give low values",0.95
same,normalized growth,"S. cerevisiae deletion strains, locus YPR141C, strain kar3, hits give low values",0.971
same,normalized growth,"S. cerevisiae deletion strains, locus YPR163C, strain tif3, hits give low values",0.842 (active)
same,normalized growth,"S. cerevisiae deletion strains, locus YPR167C, strain met16, hits give low values",0.89 (active)
same,normalized growth,"S. cerevisiae deletion strains, strain wtn01, hits give low values",0.95
same,normalized growth,"S. cerevisiae strains, strain wild type, hits give low values",0.973
